ALDH1A1 block = inhibitors of human aldehyde dehydrogenase 1A1; P00352; Purified ALDH1A1, NADH fluorescence, propionaldehyde substrate; Potency, µM (doses to about 75.3 µM), usual class: inhibitors; 220,000 compounds, 7.3% hits; AID 1030
HPGD block = blocks human HPGD enzyme activity. purified HPGD, NADH fluorescence kinetic, PGE2 substrate. AID 894. Potency, µM, usual class: inhibitors. 150,000 compounds, 4.3% hits
Target sequence (P15428 whole entry, looked up): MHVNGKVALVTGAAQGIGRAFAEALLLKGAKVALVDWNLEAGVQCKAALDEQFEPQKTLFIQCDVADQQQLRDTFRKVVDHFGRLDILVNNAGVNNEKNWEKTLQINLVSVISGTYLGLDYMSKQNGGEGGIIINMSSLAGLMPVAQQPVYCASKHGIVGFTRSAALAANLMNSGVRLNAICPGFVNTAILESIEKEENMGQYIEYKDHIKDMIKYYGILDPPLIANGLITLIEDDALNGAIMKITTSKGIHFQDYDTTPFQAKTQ
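20 nM HPGD preincubated 15 min at room temperature with compound in 50 mM Tris-HCl pH 8, 0.01% Tween 20. Started with 1 mM NAD+ and 30 uM prostaglandin E2; NADH fluorescence (360/450 nm) read 5 times over 30-s intervals, last minus first.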
IMPase cell inh = IMPase inhibition in cells. CHO-M1 cells, IP1 accumulation, HTRF TR-FRET ratio. AID 901. inhibition (IP1 accumulation), % at 46.1 µM. 120,000 tested, under 10 active; active = well fitted curve in the direction sought with a large enough effect in the signal ratio, not every such curve was filed as active; inconclusive = small, poorly fitted or top-dose-only effect, or a change in a side signal; inactive = no such curve, though single readings can be large or run the other way; the % refers to the signal ratio;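 also: cells stimulated with carbachol in lithium chloride buffer; higher means more IMPase inhibition seen as more IP1 and lower FRET ratio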
Target sequence (P97697 whole entry, looked up): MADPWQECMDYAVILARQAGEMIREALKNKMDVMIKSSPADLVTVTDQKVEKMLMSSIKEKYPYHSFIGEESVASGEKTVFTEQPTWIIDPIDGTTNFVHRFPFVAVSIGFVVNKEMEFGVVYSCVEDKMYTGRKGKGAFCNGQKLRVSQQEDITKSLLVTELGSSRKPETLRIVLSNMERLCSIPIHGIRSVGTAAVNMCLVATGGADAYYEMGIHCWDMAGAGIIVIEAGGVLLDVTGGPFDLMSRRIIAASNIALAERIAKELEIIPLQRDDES
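Carbachol-driven Gq signalling in CHO-M1 cells (2000/well) generates IP1. Compounds that block IMPase raise IP1 and so reduce the FRET signal from Eu-anti-IP1 and d2-IP1 after a 10 min room-temperature lysis.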
Of the large screens only hits and unclear results are named; the others gave an inactive call. Compounds with a hit are over-represented: about 9% of the library has one in this group of screens. Unless noted, calls follow the shape of the dose curve; as a rule, active = well fitted inhibition curve with a large enough effect (not every such curve was filed as active); inconclusive = small, poorly fitted or top-dose-only effect, or another doubt; inactive = no such curve, though single readings can be large or run the other way.

COC(=O)c1sccc1NC(=O)c1c(-c2ccccc2)noc1C	ALDH1A1 block 8.9µM (no result: IMPase cell inh)
Cc1nc(NCC2CCCO2)c2nnn(Cc3ccccc3Cl)c2n1 (centres undefined)	none
CCOc1ccc(OCCN2CCCCC2)cc1	none (no result: IMPase cell inh)
COc1ccc(N=C2C(=O)N3c4c(cccc42)C(C)=CC3(C)C)cc1	ALDH1A1 block 2µM
O=[N+]([O-])/C=C/c1cn(Cc2ccccc2)c2ccccc12	ALDH1A1 block 16µM
Nn1c(Cc2ccc(Br)cc2)n[nH]c1=S	ALDH1A1 block 11µM (no result: HPGD block, IMPase cell inh)
CCCCCCn1c(CN2CCN(Cc3ccccc3)CC2)nc2c1c(=O)n(C)c(=O)n2C	ALDH1A1 block inconclusive
CC1=NN(C(N)=S)C(=O)C1N=Nc1c(C)cc(C)cc1C (centres undefined)	none
COc1ccc(C2CC(=O)N(CCCN(C)CCc3ccc(OC)c(OC)c3)C2)cc1 (centres undefined)	ALDH1A1 block 14µM (no result: HPGD block, IMPase cell inh)
CC(=O)c1c(C)[nH]c(C(=O)CSc2nnc(C)s2)c1C	none (no result: HPGD block, IMPase cell inh)
C[n+]1cccc2cccc([O-])c21	none (no result: HPGD block, IMPase cell inh)
Cc1cc(/C=C2/NC(=O)N(c3ccccc3)C2=O)c(C)n1C(C)C	ALDH1A1 block inconclusive (no result: IMPase cell inh)
CC(C)=CC[N+]1(C)CCCCC1	none
CCn1c(C)nc2cc(C(=O)NNC(=S)Nc3ccccc3Cl)ccc21	ALDH1A1 block 31.6µM
O=C(Cc1ccccc1)Nc1nc2ccc(Cl)cc2c2nc(-c3ccco3)nn12	HPGD block inconclusive, IMPase cell inh inconclusive
O=C(CSc1nc2ccccc2[nH]1)N1CCN(S(=O)(=O)c2ccc(Cl)cc2)CC1	none
O=C(CCc1ccccc1)NN1C(=O)C2C3C=CC(C3)C2C1=O (centres undefined)	none (no result: HPGD block, IMPase cell inh)
COc1cccc2c1N1C(=O)c3c(C(=O)O)cccc3C1CC2(C)C (centres undefined)	none
COc1ccc(OCc2cccc(C(=O)O)c2)cc1	none
CCOc1ccc2c(c1)c1nnc(SCC(=O)N3CCCCC3C)nc1n2C (centres undefined)	ALDH1A1 block 13µM, HPGD block 16µM
COc1cc(C2CC(=O)N3CN(c4ccccc4C)CSC3=C2C#N)cc(OC)c1OC (centres undefined)	ALDH1A1 block 2.8µM, HPGD block 28µM
Fc1ccc(/C=N/NC(=S)Nc2cccnc2)cc1	ALDH1A1 block 22µM (no result: HPGD block, IMPase cell inh)
O=C(/C=C/c1ccccc1Cl)N(Cc1ccccc1)C1CCS(=O)(=O)C1 (centres undefined)	ALDH1A1 block 11µM
CCOC(=O)c1sc2ncn(/N=C/c3cccnc3)c(=O)c2c1C	ALDH1A1 block 0.071µM
C=CCn1c(SCC(=O)O)nnc1-c1ccc(C(C)(C)C)cc1	ALDH1A1 block inconclusive
CCC1CCCCN1C(=S)NC(=O)c1ccc([N+](=O)[O-])cc1 (centres undefined)	ALDH1A1 block 35.5µM (no result: IMPase cell inh)
c1cncc(-c2cc(-n3ccnc3)ncn2)c1	none (no result: HPGD block, IMPase cell inh)
CCC(=O)Nc1cc(Cl)ccc1N1CCN(C(=O)CC)CC1	none
Cc1ccc(CNS(=O)(=O)c2ccccc2[N+](=O)[O-])cc1	none (no result: HPGD block, IMPase cell inh)
COc1ccc(C2=Nn3c(nnc3-c3ccncc3)SC2)cc1OC	ALDH1A1 block inconclusive, HPGD block inconclusive
CC(=O)c1ccc(NC2=C(N3CCOCC3)C(=O)c3ccccc3C2=O)cc1	ALDH1A1 block inconclusive, IMPase cell inh inconclusive
c1ccc(Cn2cnc3ccccc32)cc1	none
Cn1c(=S)c2[nH]c(SCc3cccnc3)nc2n(C)c1=O	ALDH1A1 block inconclusive, HPGD block 4µM (no result: IMPase cell inh)
COc1ccc(-c2csc(NC(=S)NC(=O)c3cccs3)n2)cc1OC	ALDH1A1 block 11µM (no result: HPGD block, IMPase cell inh)
C=CCN1C(=O)C(O)=C(C(C)=O)C1c1ccccc1F (centres undefined)	none
COC(=O)c1sccc1NC(=O)c1ccc(OC)cc1	ALDH1A1 block inconclusive, HPGD block inconclusive
CC(C)c1ccccc1-n1cc[nH]c1=S	ALDH1A1 block 10µM (no result: HPGD block, IMPase cell inh)
COc1ccc(CNC(=O)CS(=O)CC(=O)O)cc1OC (centres undefined)	none (no result: HPGD block, IMPase cell inh)
CCn1c(C)nc2cc(C(=O)NNC(=S)NC(=O)c3ccccc3)ccc21	ALDH1A1 block 25.1µM (no result: HPGD block, IMPase cell inh)
O=S(=O)(NC1c2cccc3cccc(c23)C1Sc1ncccn1)c1ccc(Cl)cc1 (centres undefined)	ALDH1A1 block inconclusive (no result: IMPase cell inh)
Nc1c(C(=O)NCc2ccccc2)nnn1Cc1ccc(F)cc1	none
CCOC(=O)C1(CCc2ccccc2)CCN(C(=O)CN2C(=O)CSC2=O)CC1	none (no result: HPGD block, IMPase cell inh)
COC(=O)c1c(NC(=S)NC(=O)c2ccco2)sc2c1CCCC2	ALDH1A1 block inconclusive
COc1ccccc1C(=O)Nc1ncc2c(n1)CC(c1ccco1)CC2=O (centres undefined)	ALDH1A1 block 8.9µM
O=C(CC(c1ccccc1)c1ccccc1)OCn1nnc2ccccc2c1=O	none
C/C=C1/C(=O)C[C@@H]2[C@H]3CCC4=CC(=O)CC[C@]4(C)[C@@H]3CC[C@]12C	none (no result: HPGD block, IMPase cell inh)
Cc1ccc(CNC(=O)CSc2c3c(nc4cc(Cl)ccc24)CCCC3)o1	ALDH1A1 block 20µM, HPGD block inconclusive
O=C(NC(=S)Nc1ccc(N2CCOCC2)cc1)c1cccc([N+](=O)[O-])c1	none (no result: IMPase cell inh)
COC(=O)[C@@]1(Cc2ccc(OC)cc2)[C@@H]2C(=CC(=O)[C@H]2CC(=O)C(=O)N(C)C)CN1C(=O)c1ccccc1	none (no result: IMPase cell inh)
COc1ccc(/C=N/NC(=O)CC(=O)NC2CCCCC2)cc1	none (no result: HPGD block, IMPase cell inh)
Cc1ccc(-c2nc(N3CCN(c4ccccc4Cl)CC3)c3ccccc3n2)cc1	none (no result: ALDH1A1 block, HPGD block)
COC(=O)c1cc(Br)c(=O)n(CCC2=CCCCC2)c1	ALDH1A1 block inconclusive
COc1ccc(NC(C)=O)cc1CNC(=O)COc1c(C)c(C)cc(C)c1C	none (no result: IMPase cell inh)
CC1CC(C)CN(C(=O)Cc2c(C(=O)O)[nH]c3ccc(Cl)cc23)C1 (centres undefined)	none (no result: HPGD block, IMPase cell inh)
COCCCNS(=O)(=O)c1ccc(S(=O)(=O)N2CCCC2)cc1	ALDH1A1 block inconclusive
Cc1c(=O)n(OCc2ccccc2F)c2ccccc2[n+]1[O-]	ALDH1A1 block inconclusive
N#Cc1cn(OCc2ccccc2)c(=O)[nH]c1=O	none (no result: IMPase cell inh)
O=C(CSc1nnnn1C1CCCCC1)Nc1ccccc1F	ALDH1A1 block 4µM (no result: HPGD block, IMPase cell inh)
COc1ccc(S(=O)(=O)N2CCC(C(=O)N3CCCCCC3)CC2)cc1	ALDH1A1 block inconclusive, HPGD block 16µM
COc1ccc2c(c1)-c1nc(/N=C/c3ccc(O)c(OC)c3)sc1CC2	ALDH1A1 block 25µM (no result: IMPase cell inh)
Cc1ccc(SCCNC(=O)/C=C/c2ccc(Cl)cc2)cc1	none (no result: IMPase cell inh)
O=C(O)c1cccc(NC(=S)N/N=C/c2cccnc2)c1	ALDH1A1 block 25µM (no result: HPGD block, IMPase cell inh)
O=C(O)C(Oc1ccc2ccc(=O)oc2c1)c1ccccc1 (centres undefined)	ALDH1A1 block inconclusive (no result: IMPase cell inh)
COc1ccc(CNC(=O)C(c2ccco2)N(Cc2ccccc2)C(=O)Cc2cccs2)cc1 (centres undefined)	ALDH1A1 block 13µM
CNS(=O)(=O)c1ccc(N=Cc2c(C)[nH]n(-c3ccc(C)cc3C)c2=O)cc1	none (no result: HPGD block, IMPase cell inh)
O=C1C=C(O)c2ccccc2C1=O	ALDH1A1 block 16µM, HPGD block inconclusive (no result: IMPase cell inh)
NC(=O)C1CCN(C(=O)c2ccc3c(=O)n(Cc4ccco4)c(SCC(=O)c4ccccc4)nc3c2)CC1	ALDH1A1 block 14.1µM (no result: HPGD block, IMPase cell inh)
Cc1ccc2nc(NNC(=O)c3ccc(S(=O)(=O)N4CCc5ccccc5C4)cc3)sc2c1	none (no result: IMPase cell inh)
Cn1c(=O)n(C)c2cc(NS(=O)(=O)c3ccc(F)cc3)c(NCc3ccccc3)cc21	none (no result: ALDH1A1 block, HPGD block)
